According to PubChem BioAssay AID488857 (Sanford-Burnham Center for Chemical Genomics, 2010):
Among all 1,400 compounds or so, about 560 (40%) were called active.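 How the source made its calls: active means mean inhibition over duplicate tests at 10 µM above 50%; inactive means the rest.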 So high a share suggests a set chosen from earlier hits. Some of the results follow.

Assay: ASC/caspase-1 reporter retest in S. cerevisiae at one dose, specificity check for NALP1 project (AID 488857)
Conditions: S. cerevisiae ASC/Caspase-1, beta-galactosidase luminescence, 24 h; at 10 µM; stronger effect = higher value

inhibition, inactive:
OCCn1c(-c2ccc(F)cc2)csc1=Nc1ccccc1 46.5%
CCc1ccc(OCCCC(=O)Nc2cccc(C(=O)O)c2)cc1 39.6%
COc1ccc(OCC#CCNC(C)(C)C)cc1 30.3%
Cc1nc(-c2ccccc2)sc1C(=O)CSc1ccccc1 46.5%
Fc1ccc(Nc2ccnc(Nc3ccc(F)cc3)n2)cc1 46.8%
CCC(=O)N1CCc2cc(S(=O)(=O)N3CCc4ccccc43)ccc21 37%
CCCCCCCCNC(C)C(O)c1ccc(SC(C)C)cc1 (centres undefined) 38.9%
CC(C)c1nc2sc3c(=O)[nH]cnc3c2c2c1CCC2 23.9%
COc1ccccc1OCCCCN1CCN(c2ccccc2OC)CC1 21.9%
Cc1sc2nc(SCC(=O)NCc3ccco3)n(Cc3ccccc3)c(=O)c2c1C 23.5%
Cc1cccc(Cn2c(C(C)(C)C)cc3cccnc32)c1 47.4%
CCOC(=O)C1CCCN(Cc2ccc(OCC)cc2)C1 (centres undefined) 30.4%
O=C(CSc1nnnn1C1CCCCC1)N1c2ccccc2Sc2ccccc21 39.5%
CCn1nccc1C(=O)Nc1ccc(Cl)cn1 34.9%
CCN(CC)S(=O)(=O)c1ccc2[nH]c(=O)cc(C(=O)Nc3ccc(C)c(S(=O)(=O)N(CC)CC)c3)c2c1 25.1%
CC(C)C(=O)N(Cc1ccccc1)c1ccccn1 21.7%
CC[N+]1(CC)CC2=Cc3c(ccc4ccccc34)CC2C1 (centres undefined) 35.5%
CC1=NN(c2ccc(C)cc2C)C(=O)C1C(c1cccc(O)c1)C1C(=O)N(c2ccc(C)cc2C)N=C1C (centres undefined) 43.8%
Cc1cccc(N2Cc3ccccc3C2=NC(=O)c2ccc(Cl)nc2)c1 28.3%
Cc1ccc(S(=O)(=O)NC2=NCN(CCOC(=O)c3ccc([N+](=O)[O-])cc3)CN2)cc1 14.1%
COc1ccc(NC(=O)C2CCN(C(=O)c3ccc(OC)cc3)CC2)cc1 26.8%
COc1ccccc1NC(=O)Nc1ccc2c(c1)nnn2C 25.1%
CCn1c(SCC(=O)Nc2oc(-c3ccccc3)c(-c3ccccc3)c2C#N)nnc1-c1cc(OC)cc(OC)c1 25.9%
C=CCn1c(=O)c2ccc(C(=O)NCc3ccccc3)cc2n(Cc2ccccc2Cl)c1=O 36.4%
Cc1cc(/C=C2/SC(=S)N(c3ccc([N+](=O)[O-])cc3)C2=O)c(C)n1-c1cccnc1 37.3%
CC1=CCC2C(=O)N(Cc3ccccc3)C(=O)C2C1 (centres undefined) 33.4%
O=C(Nc1cccnc1)Nc1ccc2c(c1)OCO2 43.5%
COc1ccccc1N1CCN(CCCCCCOc2ccc(F)cc2)CC1 49.6%
COC(=O)/C=C\C(=O)Nc1cccc([N+](=O)[O-])c1 42.8%
CC(C)Cc1nnc(NC(=O)CSc2nc(N)cc(=O)[nH]2)s1 25.6%
O=S(=O)(Nc1ccc(Oc2ncccn2)c(Cl)c1)c1ccc(F)cc1 32.6%
CCCCSc1nnc(CCNC(=O)OC(C)(C)C)o1 47.8%
O=C1/C(=C/c2ccco2)Cc2ccccc21 48.4%
O=C(/C=N/O)Nc1cccnc1 41.3%
CN(C)S(=O)(=O)c1cccc2c1C(=O)c1ccccc1C2=O 44.5%
N#CC(C#N)=C1C=CC=CN1/C(=C\c1ccccc1Cl)C(=O)c1ccccc1 17.6%
CCOc1nc(-c2ccccc2Cl)ccc1C#N 45.4%
CC(C)C(NC(=O)CN1C(=O)c2ccccc2S1(=O)=O)C(C)C 33.5%
Clc1ccc2oc3c(Cl)ncnc3c2c1 29.9%
CCCCNCCOCCOc1ccc(Cl)cc1Br 49%
N#Cc1ccc(-c2ccc(Cl)cc2)nc1SCC(=O)c1cccc(Cl)c1 25.2%
O=C(COC(=O)C1(c2ccccc2F)CCCC1)N1CCOCC1 27.1%
COc1cc(/C=C2\SC(=Nc3ccc(F)cc3)N(c3ccc(F)cc3)C2=O)ccc1OCC(=O)O 31.9%
CCCc1[nH]nc2c1C(c1ccoc1)C(C#N)=C(N)O2 (centres undefined) 43.1%
Cc1ccc(NCC(=O)Nc2c(C)n(C)n(-c3ccccc3)c2=O)cc1S(=O)(=O)N(C)C 10.7%
CCCCn1cnc2c1c(=O)[nH]c(=O)n2CCCC 7.55%
Cc1cc(C)c([C@@H]2C[C@H]3CN(C4CCCC4)C(=O)[C@]34CCCN24)c(-n2cccn2)c1 36.2%
O=C(O)c1ccccc1SC1CC(=O)N(c2ccccc2)C1=O (centres undefined) 34.5%
CCOC(=O)C1CCCN(C2CC(=O)N(c3cccc(C(F)(F)F)c3)C2=O)C1 (centres undefined) 42.8%
Cc1ccc2cc3cc(C(=O)NCCCN4CCc5ccccc5C4)oc3nc2c1 35%
CCOC(=O)c1ccc(NC(=O)c2nccnc2C(=O)O)cc1 38.5%
CCCCNC1CCS(=O)(=O)C1 (centres undefined) 37.9%
Cc1c(C)c2cc(Cl)c(O)c(CN3CCCCC3)c2oc1=O 35.6%
CC(C)C(C)NC(=O)COc1ccc(S(=O)(=O)N2CCOCC2)cc1[N+](=O)[O-] (centres undefined) 12.2%

inhibition, active:
Cc1ccc(-n2c(Cl)c(Cl)nc(Cl)c2=O)cc1 100%
CCCc1nn(C)c(C(=O)Nc2cccc(C)c2)c1Cl 65.5%
Cc1cccc(/C=C/C(=O)c2ccc(NC3=NCCCS3)cc2)c1 60.4%
CS(=O)(=O)c1nc(-c2ccco2)cc(C(F)(F)F)n1 90.7%
CC(C)(C)c1cc2cccnc2n1Cc1cccc(Cl)c1 52.5%
Cc1sc2ncnc(N/N=C/c3ccccc3O)c2c1C 58.4%
Nc1nc(-c2ccc(Oc3ccccc3)cc2)cs1 99.7%
O=C(c1nnsc1S(=O)c1ccc(Cl)cc1)N1CCOCC1 (centres undefined) 71.7%
Cc1cc(Br)ccc1OCCCCN1CCC(C)CC1 60.4%
CN1c2ccccc2-c2nc3ccccc3n2C1c1cccs1 (centres undefined) 62.9%
CCSc1ncc(/C=N/Nc2ccccc2)n1C 75.3%
COC(=O)c1ccccc1NC(=O)C1CCCN(S(=O)(=O)c2ccc(OC)cc2)C1 (centres undefined) 76.4%
Cc1ccc(OCCCCN(C)Cc2ccccc2)c(Br)c1 54.8%
c1ccc(-c2cccc(-c3ccccn3)n2)nc1 97.2%
O=C1C(Nc2ccccc2)=C/C(=N/S(=O)(=O)c2cccs2)c2ccccc21 89.7%
Clc1ccc(Nc2ccc(NCc3ccccc3)nn2)cc1 85.7%
CCC(=O)c1ccc(OCC(O)CN2CCN(c3cccc(C(F)(F)F)c3)CC2)cc1 (centres undefined) 65.7%
O=C(CSCc1cnn(-c2ccccc2)c1-n1cccc1)NCc1ccc2c(c1)OCO2 57.3%
O=c1sc(Nc2ccccc2)nc2ccsc12 77.2%
C#C[C@]1(O)CC[C@H]2[C@@H]3CCC4=C(CCC(=O)C4)[C@H]3CC[C@@]21C 61.3%
O=C(/C=C/c1ccccc1Cl)c1ccc[nH]1 67.8%
O=C(/C=C/c1c[nH]c2ccccc12)c1ccccc1 86.5%
Clc1ccc2c(N/N=C/c3ccc(Br)cc3)ccnc2c1 55.6%
O=C(Nc1ccccc1)N1CCc2ccccc2C1 71.7%
NCCS 58.8%
CCCCCCCCCCCCCCCC[n+]1cccc2ccccc21 93.7%
Clc1ccc(CO/N=C2\CCCc3nonc32)c(Cl)c1 52.5%
CC1(C)COC(/C=C/c2ccc([N+](=O)[O-])cc2)=N1 83.1%
CC(=O)N1N=C(c2ccc3ccccc3c2)OC1(C)C 86.5%
CC(=O)c1ccc(NC(=O)/C=C/c2ccc(C)cc2)cc1 60.4%
COC(=O)Cn1nc(-c2ccccc2)c2ccccc21 99.4%
CNC(CC(=O)c1ccc([N+](=O)[O-])cc1)C(Cl)(Cl)Cl (centres undefined) 69.4%
Oc1c(I)cc(Cl)c2cccnc12 97.2%
O=C(Nc1cccc(O)c1)c1noc2c1CCc1ccccc1-2 87%
COC(=O)c1c(NC(=O)C2CCCO2)sc2c1CCC2 (centres undefined) 58%
O=C(c1ccc(COc2ccccc2Br)cc1)N1CCCCC1 52.2%
N#Cc1ccc(NC(=O)Nc2ccc(Cl)cc2)cc1 96.4%
C/C(=N/Nc1ccc([N+](=O)[O-])cc1)c1ccc(C)cc1C 50.2%
CCCSc1ccc2nc(-c3ccccc3)cn2c1 88.8%
Clc1ccc(OCCOCCN2CCc3ccccc3C2)c(Cl)c1 58.2%
O=C(Nc1cccc(O)c1)c1cc(-c2ccco2)on1 79.8%
O=C1C2C(C(=O)N1/N=C/c1cc(Br)cc([N+](=O)[O-])c1O)C1C=CC2C12CC2 (centres undefined) 66.2%
OC(COc1ccc2c(c1)CCC2)CN1CCN(c2ccccc2F)CC1 (centres undefined) 78%
CCOC(=O)c1c(C)[nH]c(C)c1C(=O)COC(=O)c1cc2ccccc2cc1O 55.5%
Cc1ccc(CSCCNC(=O)CSCc2ccc([N+](=O)[O-])cc2)cc1 68.6%
